Numbering of substitutions follows the chain as printed.
Legend:
Test in all cases: protein-binding microarray (PBM); PBM: ~300 nM protein, 6 mM HEPES pH 7.8, 80 mM KCl, 0.5 mM EDTA, 0.5 mM EGTA, 6% glycerol, 35 ng/ul poly-dIdC, 1% milk, 1 h, room temperature; Ap Aiptasia and Nv Nematostella (sea anemones) / Co Capsaspora / Aq Amphimedon (sponge) / Dm Drosophila / Hu human; RHD is the Rel homology domain; high values mean tight binding
Conditions in all cases: dsDNA, one strand shown
GST-Ap-NF-kB RHD = target: T1, GST-Ap-NF-kB RHD (Exaiptasia pallida (Aiptasia), UniProt A0A913YAJ5 2-422)
T1 sequence: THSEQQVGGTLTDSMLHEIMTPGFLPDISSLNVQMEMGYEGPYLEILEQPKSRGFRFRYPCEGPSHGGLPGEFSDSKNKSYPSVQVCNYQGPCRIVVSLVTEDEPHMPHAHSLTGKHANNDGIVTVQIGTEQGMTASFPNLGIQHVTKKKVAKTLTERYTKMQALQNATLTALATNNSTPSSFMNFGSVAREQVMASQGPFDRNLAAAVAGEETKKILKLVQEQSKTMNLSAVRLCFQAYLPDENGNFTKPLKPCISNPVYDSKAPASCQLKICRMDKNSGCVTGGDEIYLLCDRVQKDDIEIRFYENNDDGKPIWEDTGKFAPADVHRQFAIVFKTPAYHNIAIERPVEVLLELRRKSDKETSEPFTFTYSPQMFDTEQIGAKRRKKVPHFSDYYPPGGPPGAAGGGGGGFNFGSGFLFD

[1] = target: T2, GST-Nv-NF-kB (Cys allele) (Nematostella vectensis, UniProt E5G601 2-411)
T2 sequence: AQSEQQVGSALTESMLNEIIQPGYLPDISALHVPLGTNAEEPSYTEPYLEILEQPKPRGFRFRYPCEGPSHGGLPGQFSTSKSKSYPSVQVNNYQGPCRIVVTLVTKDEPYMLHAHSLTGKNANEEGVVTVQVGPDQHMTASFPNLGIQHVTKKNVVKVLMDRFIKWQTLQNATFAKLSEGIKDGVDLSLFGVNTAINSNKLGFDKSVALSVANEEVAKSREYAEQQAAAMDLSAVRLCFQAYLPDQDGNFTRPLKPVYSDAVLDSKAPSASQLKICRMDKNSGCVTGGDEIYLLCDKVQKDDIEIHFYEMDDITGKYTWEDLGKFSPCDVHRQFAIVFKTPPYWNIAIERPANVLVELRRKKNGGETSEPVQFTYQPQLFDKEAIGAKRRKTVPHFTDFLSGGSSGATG

[2] = target: T3, GST-Nv-NF-kB (Ser allele) (Nematostella vectensis, UniProt A7UNT2 2-411)
T3 sequence: T2 sequence with Q21R, C66S, S207N, E215Q, V217A, E225K, A268E, D399E

GST-Co-NF-kB = target: T4, GST-Co-NF-kB (Capsaspora owczarzaki, UniProt F1ARL5 200-546)
T4 sequence: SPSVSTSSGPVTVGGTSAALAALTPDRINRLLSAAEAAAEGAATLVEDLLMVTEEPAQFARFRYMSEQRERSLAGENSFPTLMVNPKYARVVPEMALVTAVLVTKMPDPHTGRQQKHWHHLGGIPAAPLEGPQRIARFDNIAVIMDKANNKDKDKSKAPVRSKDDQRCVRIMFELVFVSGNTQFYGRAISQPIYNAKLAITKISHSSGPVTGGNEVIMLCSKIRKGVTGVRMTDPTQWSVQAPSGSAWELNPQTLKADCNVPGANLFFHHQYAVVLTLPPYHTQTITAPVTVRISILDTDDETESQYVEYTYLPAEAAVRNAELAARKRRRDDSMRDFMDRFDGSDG

GST-Dm-Relish = target: T5, GST-Dm-Relish (Drosophila melanogaster, UniProt Q94527 99-473)
T5 sequence: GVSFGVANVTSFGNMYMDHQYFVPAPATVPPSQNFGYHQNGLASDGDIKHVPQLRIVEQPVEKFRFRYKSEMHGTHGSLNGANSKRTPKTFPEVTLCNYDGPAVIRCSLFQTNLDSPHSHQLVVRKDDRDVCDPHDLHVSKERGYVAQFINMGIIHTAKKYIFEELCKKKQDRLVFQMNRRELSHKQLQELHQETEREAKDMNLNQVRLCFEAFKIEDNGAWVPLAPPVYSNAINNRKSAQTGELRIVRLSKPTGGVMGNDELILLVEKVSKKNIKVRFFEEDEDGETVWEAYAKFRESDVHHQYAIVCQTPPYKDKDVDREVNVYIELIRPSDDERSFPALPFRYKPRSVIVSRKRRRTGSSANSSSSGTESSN

GST-Aq-NF-kB = target: T6, GST-Aq-NF-kB (Amphimedon queenslandica, UniProt A9Y5G7 2-389)
T6 sequence: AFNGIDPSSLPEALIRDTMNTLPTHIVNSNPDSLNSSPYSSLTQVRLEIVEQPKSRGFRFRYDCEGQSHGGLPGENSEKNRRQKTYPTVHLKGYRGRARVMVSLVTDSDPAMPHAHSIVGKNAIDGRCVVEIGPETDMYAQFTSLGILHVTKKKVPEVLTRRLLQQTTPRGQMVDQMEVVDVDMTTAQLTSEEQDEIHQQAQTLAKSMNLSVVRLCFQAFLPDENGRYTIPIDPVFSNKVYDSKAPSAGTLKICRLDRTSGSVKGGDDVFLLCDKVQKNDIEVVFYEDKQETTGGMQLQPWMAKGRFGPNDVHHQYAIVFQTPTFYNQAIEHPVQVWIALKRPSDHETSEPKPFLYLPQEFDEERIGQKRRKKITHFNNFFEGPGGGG

GST-Hu-p50 = GST-Hu-p50 (Homo sapiens, UniProt P19838 7-356)
GST-Hu-p50, sequence (P19838 7-356): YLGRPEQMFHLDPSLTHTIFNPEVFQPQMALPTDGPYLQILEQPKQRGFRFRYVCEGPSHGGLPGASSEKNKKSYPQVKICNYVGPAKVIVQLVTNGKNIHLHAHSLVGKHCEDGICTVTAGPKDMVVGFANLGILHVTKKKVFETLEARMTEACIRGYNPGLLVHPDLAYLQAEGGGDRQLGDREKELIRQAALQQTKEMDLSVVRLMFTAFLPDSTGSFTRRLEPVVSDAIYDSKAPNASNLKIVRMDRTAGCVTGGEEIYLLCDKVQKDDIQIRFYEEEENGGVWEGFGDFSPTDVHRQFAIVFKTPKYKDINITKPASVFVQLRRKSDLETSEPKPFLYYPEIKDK

Sequence	binding signal (GST-Ap-NF-kB RHD)	binding signal [1]	binding signal [2]	binding signal (GST-Co-NF-kB)	binding signal (GST-Dm-Relish)	binding signal (GST-Aq-NF-kB)	binding signal (GST-Hu-p50)
CCGATTAACATCAAATTTCCCACTGATGTTAATCGGGTCTTGATTCGCTTGACGCTGCTG	2.73 z-score	4.26 z-score	4.5 z-score	4.39 z-score	3.33 z-score	4.27 z-score	4.02 z-score
CCGATTAACATCATGTTAGGGAATGATGTTAATCGGGTCTTGATTCGCTTGACGCTGCTG	1.38 z-score	3.63 z-score	2.76 z-score	1.51 z-score		4.43 z-score	2.03 z-score
CCGATTAACATCAATATATTCCCTGATGTTAATCGGGTCTTGATTCGCTTGACGCTGCTG	4.19 z-score	4.64 z-score	4.95 z-score	4.09 z-score	2.1 z-score	3.52 z-score	2.88 z-score
CCGATTAACATCAATGTGGGAAATGATGTTAATCGGGTCTTGATTCGCTTGACGCTGCTG	1.32 z-score	2.75 z-score	2.53 z-score	2.85 z-score		1.55 z-score	1.92 z-score
CCGATTAACATCAGGGGAAAGACTGATGTTAATCGGGTCTTGATTCGCTTGACGCTGCTG	4.98 z-score	6.57 z-score	7.06 z-score	4.97 z-score	6.16 z-score	5.51 z-score	4.9 z-score
CCGATTAACATCAGCTATTTCCCTGATGTTAATCGGGTCTTGATTCGCTTGACGCTGCTG	2.08 z-score	3.01 z-score	3.4 z-score	2.17 z-score		3.31 z-score	1.83 z-score
CCGATTAACATCAGGCTATTCCCTGATGTTAATCGGGTCTTGATTCGCTTGACGCTGCTG	1.73 z-score	2.68 z-score	1.67 z-score	1.6 z-score		3.74 z-score	1.4 z-score
CCGATTAACATCAGGGAATTGGATGATGTTAATCGGGTCTTGATTCGCTTGACGCTGCTG	2.15 z-score	3.52 z-score	3.84 z-score	1.88 z-score		2.8 z-score	1.84 z-score
CCGATTAACATCAGAATTCTCCCTGATGTTAATCGGGTCTTGATTCGCTTGACGCTGCTG	2.74 z-score	4.1 z-score	3.64 z-score	2.57 z-score		4.02 z-score	3.58 z-score
CCGATTAACATCAGGGAAACAAATGATGTTAATCGGGTCTTGATTCGCTTGACGCTGCTG	1.7 z-score	3.05 z-score	3.17 z-score	4.61 z-score		3.12 z-score	1.97 z-score
CCGATTAACATCAGGGGGAAAGATGATGTTAATCGGGTCTTGATTCGCTTGACGCTGCTG	5.81 z-score	5.7 z-score	7.72 z-score	8.03 z-score	2.89 z-score	5.04 z-score	5.75 z-score
CCGATTAACATCAGGGGGGAACCTGATGTTAATCGGGTCTTGATTCGCTTGACGCTGCTG	7.52 z-score	5.48 z-score	6.89 z-score	8.57 z-score	5.48 z-score	6.03 z-score	6.02 z-score
